The values that follow come from PubChem BioAssay (EPA / NIEHS).

The target in assay [1] is human Peroxisome Proliferator-activated Receptor alpha (PPARa), PPARA (gene 5465) (UniProt Q07869). Description: ATG_PPARa_TRANS: Attagene TRANS-FACTORIAL HepG2 Assay for human Peroxisome Proliferator-activated Receptor alpha (PPARa) (AID 2283001). In a few lines: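 Cells (HepG2) are transfected with multiple reporter transcription units, exposed to chemical for 24 h, then total RNA is reverse-transcribed and amplified. Labelled products are quantified by capillary electrophoresis; induction is referenced to DMSO.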

For assay [2], the target named is human Peroxisome Proliferator-activated Receptor delta (PPARd), PPARD (gene 5467) (UniProt Q03181). Description: ATG_PPARd_TRANS: Attagene TRANS-FACTORIAL HepG2 Assay for human Peroxisome Proliferator-activated Receptor delta (PPARd) (AID 2283002). In outline:
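Measured quantity: GAL4-UAS reporter transcript induction in HepG2 after 24 h chemical dosing, with NR-Gal4 chimeras supplied by transient transfection. Detection by RT-PCR and capillary electrophoresis; upward fit against DMSO.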

Read-out in assay [3]: Intercellular Adhesion Molecule 1 (ICAM1), ICAM1 (gene 3383)
Kind of assay: BSK_3C_ICAM1: BioMAP Diversity Plus: 3C Assay for Intercellular Adhesion Molecule 1 (ICAM1) Biomarker Activity (AID 2283003; active means hit-call score of the fitted dose curve at least 0.9, where 1 is the maximum; inactive means score below 0.9). To be noted: primary human endothelial cells (HUVEC); actives raise or lower the signal. In a few lines:
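ELISA readout of ICAM1 in human umbilical vein endothelial cells in the 3C system, taken 24 h post-dose. Gain or loss of signal versus DMSO was fitted in both directions, with SRB total-protein staining run in parallel.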

The nature of assay [4]: BSK_3C_Proliferation: Cell Proliferation Assessment in the BioMAP Diversity Plus: 3C Assay (AID 2283006; active means hit-call score of the fitted dose curve at least 0.9, where 1 is the maximum; inactive means score below 0.9;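 on AC50: potency may reflect either rise or fall in cell number versus DMSO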). The note with it: primary human endothelial cells (HUVEC). In outline: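 Proliferation as total protein: sulforhodamine B (0.1%) stain of TCA-fixed subconfluent human umbilical vein endothelial cells, absorbance 560 nm, 48 h after dosing. Activity fitted in both directions against DMSO baseline.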

Assay [5] concerns the target Peroxisome proliferator-activated receptor gamma (Homo sapiens) (UniProt P37231). Description: ATG_PPARg_TRANS: Attagene TRANS-FACTORIAL HepG2 Assay for human Peroxisome Proliferator-activated Receptor-gamma (PPARg) (AID 2283007). In outline:
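After 24 h of chemical exposure, transfected HepG2 cells carrying PPARγ-Gal4 chimera reporter constructs are lysed for RNA. Reporter transcripts are measured by RT-PCR and capillary electrophoresis with fluorescent labelling, and gain of signal is fitted versus DMSO.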

Assay [6] concerns the target Nuclear receptor subfamily 1 group I member 2 (Homo sapiens) (UniProt O75469). Description: ATG_PXR_TRANS: Attagene TRANS-FACTORIAL HepG2 Assay for human Pregnane X Receptor (PXR) (AID 2283008). In a few lines: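 HepG2 transfected (FuGene 6) with GAL4-UAS reporter units + PXR-Gal4 chimera; dosed 24 h. Total RNA → oligo(dT) RT → PCR → 6-FAM primer extension → HpaI cut → CE. Gain-of-signal vs DMSO.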

Assay [7] concerns the target human Retinoid X Receptor beta (RXRb), RXRB (gene 6257) (UniProt P28702). Kind of assay: ATG_RXRb_TRANS: Attagene TRANS-FACTORIAL HepG2 Assay for human Retinoid X Receptor beta (RXRb) (AID 2283013). In a few lines:
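Readout is reporter transcript induction after 24 h dosing. It is measured by RT-PCR of total RNA followed by fluorescent capillary electrophoresis. HepG2 liver cells carry transfected multiple reporter units driven by an exogenous RXRb-Gal4 fusion; activity is relative to DMSO.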

Assay [8] deals with human Thyroid Receptor alpha (THRa1), THRA (gene 7067) (UniProt P10827). Kind of assay: ATG_THRa1_TRANS: Attagene TRANS-FACTORIAL HepG2 Assay for human Thyroid Receptor alpha (THRa1) (AID 2283014). In outline: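 HepG2 cells transiently transfected with chimeric NR-Gal4 and GAL4-UAS reporter units, dosed 24 h. Reporter mRNA quantified by RT-PCR, fluorescent labeling, HpaI digestion and capillary electrophoresis; gain-of-signal fit versus DMSO.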

Read-out in assay [9]: E-selectin (Homo sapiens) (UniProt P16581)
Kind of assay: BSK_3C_Eselectin: BioMAP Diversity Plus: 3C Assay for Eselectin Biomarker Activity (AID 2283015; active means hit-call score of the fitted dose curve at least 0.9, where 1 is the maximum; inactive means score below 0.9;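 further: cell surface E-selectin protein quantified by ELISA 24 h after dosing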). The note with it: primary human endothelial cells (HUVEC); actives raise or lower the signal. In outline: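 Primary human umbilical vein endothelial cells (3C system), read 24 h after compound addition; E-selectin measured by ELISA. Bidirectional curve fitting against DMSO baseline; cytotoxicity by parallel SRB total-protein staining.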

Read-out in assay [10]: Interleukin-1 alpha (IL1a), IL1A (gene 3552)
Description: BSK_BE3C_IL1a: BioMAP Diversity Plus: BE3C Assay for Interleukin-1 alpha (IL1a) Biomarker Activity (AID 2283016; active means hit-call score of the fitted dose curve at least 0.9, where 1 is the maximum; inactive means score below 0.9). To be noted: primary human bronchial epithelial cells; actives raise or lower the signal. In outline:
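IL-1a measured by ELISA after 24 h treatment of human primary bronchial epithelial cells, with gain or loss of signal fitted versus DMSO. Parallel cultures stained with SRB gauge overt cytotoxicity.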

Read-out in assay [11]: Monocyte Chemoattractant Protein-1 (MCP1), CCL2 (gene 6347)
Kind of assay: BSK_3C_MCP1: BioMAP Diversity Plus: 3C Assay for Monocyte Chemoattractant Protein-1 (MCP1) Biomarker Activity (AID 2283017; active means hit-call score of the fitted dose curve at least 0.9, where 1 is the maximum; inactive means score below 0.9). To be noted: primary human endothelial cells (HUVEC); actives raise or lower the signal. In a few lines: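 Human umbilical vein endothelial cells (3C system) exposed to chemicals for 24 h; MCP-1 quantified by ELISA against the DMSO baseline with bidirectional fitting, and parallel SRB staining used to assess cytotoxicity.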

Read-out in assay [12]: Monocyte Chemoattractant Protein-1 (MCP1), CCL2 (gene 6347)
Description: BSK_4H_MCP1: BioMAP Diversity Plus: 4H Assay for Monocyte Chemoattractant Protein-1 (MCP1) Biomarker Activity (AID 2283018; active means hit-call score of the fitted dose curve at least 0.9, where 1 is the maximum; inactive means score below 0.9). The note with it: primary human endothelial cells (HUVEC); actives raise or lower the signal. In outline:
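ELISA of MCP-1 (CCL2) 24 h after chemical dosing of HUVEC in the BioMAP 4H system. Gain or loss versus DMSO fitted; parallel SRB staining (560 nm) tracked overt cytotoxicity.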

Read-out in assay [13]: Human Leukocyte Antigen - DR isotype (HLADR), HLA-DRA (gene 3122)
Kind of assay: BSK_3C_HLADR: BioMAP Diversity Plus: 3C Assay for Human Leukocyte Antigen - DR isotype (HLADR) Biomarker Activity (AID 2283019; active means hit-call score of the fitted dose curve at least 0.9, where 1 is the maximum; inactive means score below 0.9). To be noted: primary human endothelial cells (HUVEC); actives raise or lower the signal. In a few lines: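 HUVEC monoculture, HLA-DR measured by ELISA 24 h after chemical dosing. Fitted bidirectionally against DMSO baseline; parallel SRB staining assessed cytotoxicity, with 3C proliferation read by SRB at 48 h.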

Read-out in assay [14]: Interleukin-8 (IL8), CXCL8 (gene 3576)
Description: BSK_3C_IL8: BioMAP Diversity Plus: 3C Assay for Interleukin-8 (IL8) Biomarker Activity (AID 2283020; active means hit-call score of the fitted dose curve at least 0.9, where 1 is the maximum; inactive means score below 0.9). The note with it: primary human endothelial cells (HUVEC); actives raise or lower the signal. In outline:
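IL-8 was measured by ELISA in HUVEC cultures 24 h after chemical dosing, with gain or loss of signal fitted relative to DMSO. Parallel SRB total-protein staining tracked overt cytotoxicity.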

Read-out in assay [15]: Monokine induced gamma interferon (MIG), CXCL9 (gene 4283)
Kind of assay: BSK_3C_MIG: BioMAP Diversity Plus: 3C Assay for Monokine induced gamma interferon (MIG) Biomarker Activity (AID 2283021; active means hit-call score of the fitted dose curve at least 0.9, where 1 is the maximum; inactive means score below 0.9;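 on AC50: MIG protein level measured by immunoassay in the treated endothelial cultures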). To be noted: primary human endothelial cells (HUVEC); actives raise or lower the signal. In outline:
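ELISA measurement of MIG in human umbilical vein endothelial cells 24 h after treatment. Cytotoxicity tracked by SRB staining in parallel cultures; gain or loss of signal fitted relative to DMSO.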

Assay [16] concerns the target Retinoic acid receptor RXR-alpha (Homo sapiens) (UniProt P19793). Kind of assay: ATG_RXRa_TRANS: Attagene TRANS-FACTORIAL HepG2 Assay for human Retinoid X Receptor alpha (RXRa) (AID 2283012). In a few lines:
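TRANS format reporting activity of exogenous RXRa-Gal4 chimera in transiently transfected HepG2, 24 h exposure. Reporter transcripts quantified by RT-PCR with capillary electrophoresis, with gain of signal scored relative to DMSO.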

Assay [17] addresses human Retinoic Acid Receptor beta (RARb), RARB (gene 5915) (UniProt P10826). Kind of assay: ATG_RARb_TRANS: Attagene TRANS-FACTORIAL HepG2 Assay for human Retinoic Acid Receptor beta (AID 2283004). In outline: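 HepG2 cells were transiently transfected with GAL4-UAS reporter units that report activity of exogenous chimeric NR-Gal4 proteins, then exposed to compound for 24 h. Reporter mRNA was quantified by RT-PCR with capillary electrophoresis fluorescence, as gain of signal over DMSO.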

Assay [18] addresses Retinoic acid receptor alpha (Homo sapiens) (UniProt P10276). Description: ATG_RARa_TRANS: Attagene TRANS-FACTORIAL HepG2 Assay for human Retinoic Acid Receptor alpha (RARa) (AID 2283005). In outline:
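HepG2 cells transiently transfected with multiple reporter units expressing chimeric RARα-GAL4 fusion, with GAL4-UAS-driven reporters. After 24 h compound exposure, reporter mRNA induction quantified by RT-PCR and capillary electrophoresis with fluorescent labeling; gain-of-signal fitted relative to DMSO control.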

Assay [19] deals with human RAR-related Orphan Receptor beta (RORb), RORB (gene 6096) (UniProt Q92753). Description: ATG_RORb_TRANS: Attagene TRANS-FACTORIAL HepG2 Assay for human RAR-related Orphan Receptor beta (RORb) (AID 2283010). In a few lines: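 Read-out is reporter mRNA induction, quantified by RT-PCR with fluorescent capillary electrophoresis, 24 h post-dose in transiently transfected HepG2 expressing exogenous NR-Gal4 chimera. Activity fitted upward versus DMSO.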

The target in assay [20] is human RAR-related Orphan Receptor gamma (RORg), RORC (gene 6097) (UniProt P51449). Kind of assay: ATG_RORg_TRANS: Attagene TRANS-FACTORIAL HepG2 Assay for human RAR-related Orphan Receptor gamma (RORg) (AID 2283011). In outline: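 HepG2 cells transiently transfected with GAL4-UAS reporter units and chimeric RORg-Gal4 construct; after 24 h chemical exposure, reporter mRNA measured by RT-PCR with fluorescent capillary electrophoresis, gain of signal fitted against DMSO.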

One may read the AC50 as the midpoint of the concentration-response curve, whichever way the signal moves.

Values joined by “and” are separate entries in the source; they are usually repeats but may differ in a detail not shown here. Equal values may be shown once. Results filed as inconclusive are left out. More than one record can exist for a structure, and the calls need not agree. Active and inactive are the calls of the source. How the source made its calls, unless noted: active means hit-call score of the fitted dose curve at least 0.9, where 1 is the maximum; inconclusive means response in the unintended direction; inactive means score below 0.9.

Sequence of human Peroxisome Proliferator-activated Receptor alpha (PPARa), PPARA (gene 5465) (Q07869 whole entry, looked up): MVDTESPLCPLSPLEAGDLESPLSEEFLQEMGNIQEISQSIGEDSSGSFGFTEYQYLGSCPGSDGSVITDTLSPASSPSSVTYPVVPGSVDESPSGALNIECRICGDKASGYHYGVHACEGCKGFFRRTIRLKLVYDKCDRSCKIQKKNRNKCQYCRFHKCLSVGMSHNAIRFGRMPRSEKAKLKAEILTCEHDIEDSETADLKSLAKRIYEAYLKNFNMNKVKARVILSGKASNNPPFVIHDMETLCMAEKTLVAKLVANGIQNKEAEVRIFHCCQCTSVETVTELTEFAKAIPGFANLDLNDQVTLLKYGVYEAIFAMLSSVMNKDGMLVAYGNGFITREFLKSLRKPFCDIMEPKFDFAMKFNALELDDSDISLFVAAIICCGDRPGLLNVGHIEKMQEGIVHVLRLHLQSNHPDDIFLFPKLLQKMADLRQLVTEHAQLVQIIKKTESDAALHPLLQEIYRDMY
Sequence of Nuclear receptor subfamily 1 group I member 2 (Homo sapiens) (O75469 whole entry, looked up, the tested form may be a part): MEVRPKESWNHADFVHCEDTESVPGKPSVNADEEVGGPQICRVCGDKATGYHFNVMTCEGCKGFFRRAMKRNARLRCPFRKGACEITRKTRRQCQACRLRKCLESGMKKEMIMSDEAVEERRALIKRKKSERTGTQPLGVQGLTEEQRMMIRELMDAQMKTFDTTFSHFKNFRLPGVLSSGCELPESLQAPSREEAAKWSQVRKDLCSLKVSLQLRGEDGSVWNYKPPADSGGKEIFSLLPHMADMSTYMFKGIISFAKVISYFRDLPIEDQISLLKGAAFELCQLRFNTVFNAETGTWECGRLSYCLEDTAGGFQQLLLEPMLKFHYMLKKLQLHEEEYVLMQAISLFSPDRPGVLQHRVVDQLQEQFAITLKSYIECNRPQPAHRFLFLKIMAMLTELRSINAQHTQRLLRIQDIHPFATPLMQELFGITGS
Sequence of human Thyroid Receptor alpha (THRa1), THRA (gene 7067) (P10827 whole entry, looked up, the tested form may be a part): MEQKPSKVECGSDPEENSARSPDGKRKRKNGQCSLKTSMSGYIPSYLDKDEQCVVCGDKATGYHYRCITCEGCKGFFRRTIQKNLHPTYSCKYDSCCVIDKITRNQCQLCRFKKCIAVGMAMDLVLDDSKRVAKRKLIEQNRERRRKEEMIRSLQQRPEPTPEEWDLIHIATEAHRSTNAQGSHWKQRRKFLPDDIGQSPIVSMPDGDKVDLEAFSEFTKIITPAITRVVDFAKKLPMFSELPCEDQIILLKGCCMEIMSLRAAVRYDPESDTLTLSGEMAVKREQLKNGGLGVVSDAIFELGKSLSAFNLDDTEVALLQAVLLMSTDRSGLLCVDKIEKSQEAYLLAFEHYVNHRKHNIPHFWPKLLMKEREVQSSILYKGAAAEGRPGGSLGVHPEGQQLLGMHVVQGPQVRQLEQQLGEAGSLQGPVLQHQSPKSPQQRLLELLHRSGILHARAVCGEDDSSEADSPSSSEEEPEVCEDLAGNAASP
Sequence of human Retinoid X Receptor beta (RXRb), RXRB (gene 6257) (P28702 whole entry, looked up, the tested form may be a part): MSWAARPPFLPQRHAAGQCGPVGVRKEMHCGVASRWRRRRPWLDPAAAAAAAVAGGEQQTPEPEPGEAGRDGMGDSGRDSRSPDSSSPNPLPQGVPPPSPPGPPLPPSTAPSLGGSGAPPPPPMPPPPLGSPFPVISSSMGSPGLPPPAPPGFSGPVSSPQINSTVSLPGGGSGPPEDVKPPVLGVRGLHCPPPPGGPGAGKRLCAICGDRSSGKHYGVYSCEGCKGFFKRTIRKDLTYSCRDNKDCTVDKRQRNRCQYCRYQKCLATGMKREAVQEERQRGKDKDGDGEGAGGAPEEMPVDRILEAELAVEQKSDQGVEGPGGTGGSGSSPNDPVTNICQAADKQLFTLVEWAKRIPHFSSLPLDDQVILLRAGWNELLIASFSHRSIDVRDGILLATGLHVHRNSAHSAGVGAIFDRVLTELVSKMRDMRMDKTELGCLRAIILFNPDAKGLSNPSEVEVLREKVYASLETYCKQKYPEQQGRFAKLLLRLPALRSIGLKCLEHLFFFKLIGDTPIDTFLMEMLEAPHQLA
Sequence of human Peroxisome Proliferator-activated Receptor delta (PPARd), PPARD (gene 5467) (Q03181 whole entry, looked up, the tested form may be a part): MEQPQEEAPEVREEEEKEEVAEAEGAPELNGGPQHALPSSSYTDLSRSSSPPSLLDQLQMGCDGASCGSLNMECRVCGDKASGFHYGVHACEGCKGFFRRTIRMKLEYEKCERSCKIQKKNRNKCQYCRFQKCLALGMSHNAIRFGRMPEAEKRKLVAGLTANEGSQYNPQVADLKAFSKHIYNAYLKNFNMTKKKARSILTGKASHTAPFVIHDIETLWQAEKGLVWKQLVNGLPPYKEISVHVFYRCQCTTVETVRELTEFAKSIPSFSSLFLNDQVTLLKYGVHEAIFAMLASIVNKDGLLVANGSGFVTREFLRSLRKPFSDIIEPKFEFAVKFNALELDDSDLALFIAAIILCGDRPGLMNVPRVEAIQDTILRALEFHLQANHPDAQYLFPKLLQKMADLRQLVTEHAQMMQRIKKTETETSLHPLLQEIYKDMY
Sequence of Peroxisome proliferator-activated receptor gamma (Homo sapiens) (P37231 whole entry, looked up, the tested form may be a part): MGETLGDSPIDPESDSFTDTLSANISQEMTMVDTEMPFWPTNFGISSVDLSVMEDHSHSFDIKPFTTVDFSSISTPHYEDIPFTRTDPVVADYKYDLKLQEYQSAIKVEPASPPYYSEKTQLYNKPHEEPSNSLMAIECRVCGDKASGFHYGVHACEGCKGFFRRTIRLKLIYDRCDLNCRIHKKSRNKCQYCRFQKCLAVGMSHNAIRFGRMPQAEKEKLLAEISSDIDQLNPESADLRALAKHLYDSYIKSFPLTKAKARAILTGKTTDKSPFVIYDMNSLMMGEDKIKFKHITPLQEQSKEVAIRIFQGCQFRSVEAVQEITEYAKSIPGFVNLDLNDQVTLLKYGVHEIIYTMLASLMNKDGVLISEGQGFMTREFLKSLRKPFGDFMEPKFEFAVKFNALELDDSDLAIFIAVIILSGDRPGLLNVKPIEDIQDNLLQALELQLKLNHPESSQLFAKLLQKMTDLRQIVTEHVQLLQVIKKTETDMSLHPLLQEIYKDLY
Sequence of E-selectin (Homo sapiens) (P16581 whole entry, looked up): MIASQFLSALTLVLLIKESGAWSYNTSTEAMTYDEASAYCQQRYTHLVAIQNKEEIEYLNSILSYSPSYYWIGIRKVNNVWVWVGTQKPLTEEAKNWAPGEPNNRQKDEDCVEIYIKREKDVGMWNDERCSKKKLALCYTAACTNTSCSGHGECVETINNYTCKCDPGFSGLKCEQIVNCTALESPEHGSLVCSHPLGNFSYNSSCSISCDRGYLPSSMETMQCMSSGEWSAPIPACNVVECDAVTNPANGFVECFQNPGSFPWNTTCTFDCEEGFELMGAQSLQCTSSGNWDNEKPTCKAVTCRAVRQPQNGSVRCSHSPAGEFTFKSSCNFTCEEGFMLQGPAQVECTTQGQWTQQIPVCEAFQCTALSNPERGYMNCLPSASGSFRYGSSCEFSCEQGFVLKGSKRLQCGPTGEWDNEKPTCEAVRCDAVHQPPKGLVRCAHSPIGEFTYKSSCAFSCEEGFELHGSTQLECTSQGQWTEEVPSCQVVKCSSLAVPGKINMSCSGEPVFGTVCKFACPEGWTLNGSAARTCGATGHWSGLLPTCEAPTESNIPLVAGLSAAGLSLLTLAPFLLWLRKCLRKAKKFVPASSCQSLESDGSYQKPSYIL
Sequence of human Retinoic Acid Receptor beta (RARb), RARB (gene 5915) (P10826 whole entry, looked up, the tested form may be a part): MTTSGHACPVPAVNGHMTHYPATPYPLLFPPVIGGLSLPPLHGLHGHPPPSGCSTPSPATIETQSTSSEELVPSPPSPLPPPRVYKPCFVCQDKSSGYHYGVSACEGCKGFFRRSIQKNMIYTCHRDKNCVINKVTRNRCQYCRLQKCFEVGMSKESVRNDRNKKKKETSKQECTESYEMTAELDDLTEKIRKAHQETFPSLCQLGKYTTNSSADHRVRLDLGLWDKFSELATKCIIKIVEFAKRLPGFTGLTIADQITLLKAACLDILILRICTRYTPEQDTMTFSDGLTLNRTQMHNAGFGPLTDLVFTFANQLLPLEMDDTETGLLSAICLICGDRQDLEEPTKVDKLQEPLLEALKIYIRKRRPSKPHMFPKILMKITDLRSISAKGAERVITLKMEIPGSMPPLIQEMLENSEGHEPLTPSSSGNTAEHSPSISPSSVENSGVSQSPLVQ
Sequence of Retinoic acid receptor alpha (Homo sapiens) (P10276 whole entry, looked up, the tested form may be a part): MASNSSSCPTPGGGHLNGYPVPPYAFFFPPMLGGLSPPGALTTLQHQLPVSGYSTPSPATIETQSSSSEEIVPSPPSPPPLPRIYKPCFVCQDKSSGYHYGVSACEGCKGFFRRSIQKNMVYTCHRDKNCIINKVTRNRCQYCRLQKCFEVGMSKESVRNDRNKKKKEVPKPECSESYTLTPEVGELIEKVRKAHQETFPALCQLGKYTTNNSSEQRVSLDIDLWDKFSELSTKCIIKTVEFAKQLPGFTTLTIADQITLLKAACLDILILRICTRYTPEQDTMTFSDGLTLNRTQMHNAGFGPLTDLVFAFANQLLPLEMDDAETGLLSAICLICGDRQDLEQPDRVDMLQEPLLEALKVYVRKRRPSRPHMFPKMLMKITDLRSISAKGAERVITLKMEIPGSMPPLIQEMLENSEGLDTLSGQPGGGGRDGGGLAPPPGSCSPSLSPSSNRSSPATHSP
Sequence of Retinoic acid receptor RXR-alpha (Homo sapiens) (P19793 whole entry, looked up, the tested form may be a part): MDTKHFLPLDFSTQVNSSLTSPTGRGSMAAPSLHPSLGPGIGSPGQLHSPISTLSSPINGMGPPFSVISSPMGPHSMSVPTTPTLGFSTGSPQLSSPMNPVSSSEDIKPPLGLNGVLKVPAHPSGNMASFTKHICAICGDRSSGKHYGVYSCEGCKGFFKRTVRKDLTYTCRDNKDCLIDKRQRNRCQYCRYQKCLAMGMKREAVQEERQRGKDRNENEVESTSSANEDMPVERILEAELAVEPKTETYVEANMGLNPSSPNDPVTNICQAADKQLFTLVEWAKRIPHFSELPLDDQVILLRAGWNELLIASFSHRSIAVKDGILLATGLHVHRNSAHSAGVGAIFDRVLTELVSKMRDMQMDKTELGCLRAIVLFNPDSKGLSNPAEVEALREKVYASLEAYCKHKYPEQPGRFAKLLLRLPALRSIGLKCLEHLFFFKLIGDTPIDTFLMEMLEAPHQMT

For the compound `CCCCOC(=O)c1ccc(O)cc1`, the compound was called inactive in assay [1], in assay [2], in assay [3], in [4], in [5] and in [6]. The outcome in [7], in assay [8], in assay [9], in [10], in assay [11] and in [12] was inactive. Further, the result in [13], in assay [14] and in [15] was inactive. In addition, the AC50 in [5] is 39.9 µM (active) and 54 µM (active) and 27.3 µM (active); in [7] it was 26.9 µM (active) and 26.4 µM (active).

`CC(C)(C)c1csc(-c2cc3cc(OCc4ccccc4CC(=O)O)ccc3o2)n1`: the call in assay [1], in [2], in assay [3], in assay [6], in [16] and in assay [9] was inactive. Moreover, the AC50 in assay [4] is 18.1 µM (active); in [5], 1.51 µM (active); in assay [10], 10 µM (active); in assay [11], 21.6 µM (active); in assay [12], 22.6 µM (active); in assay [13] it was 17.3 µM (active). Moreover, the AC50 in assay [14] was 18.4 µM (active); in assay [15] it was 32 µM (active).

Turning to `O=C1CCC(C2CCCCC2)CC1`, the outcome in assay [1], in assay [2], in assay [3], in [17], in assay [18] and in assay [4] was inactive. The result in assay [19], in [20], in [7], in assay [8], in assay [9] and in [10] was inactive. Further, the outcome in assay [11], in [12], in assay [13], in [14] and in assay [15] was inactive. The half-maximal activity concentration (AC50) in assay [5] is 27.6 µM (active) [middle of 4 runs].
